Measurements as given in PubChem BioAssay AID1159580 (chemical genetic matrix, 2015).
Among all 5,500 compounds or so, about 2,000 (36%) were called active. Not shown: some 18% with an inconclusive outcome. Cut-off read from the data, not from the text of the source: active = normalized growth mostly below about 0.91 (no sharp cut-off); inconclusive = no clear call, values can overlap the other calls; inactive = mostly above about 0.92. The list shows a part of the results.

Experiment: chemical genetic growth profiling, strain panel (AID 1159580);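 note: tested at 20 µM; growth read once vehicle control cultures reached saturation at 30 °C; 1 = growth at the plate median or of vehicle wells; lower values mean less growth of the strain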
Conditions: S. cerevisiae deletion strains, growth OD

Measured: normalized growth

C=C1CCC2[C@](C)(CO)[C@H](O)CC[C@@]2(C)[C@@H]1C/C=C1/C(=O)OC[C@H]1O (some centres undefined)
inactive: locus YAL013W, strain DEP1, hits give low values 1.01 | locus YAL021C, strain ccr4, hits give low values 0.993 | locus YAL026C, strain drs2, hits give low values 0.992 | locus YAL030W, strain snc1, hits give low values 0.996 | locus YBL061C, strain skt5, hits give low values 1 | locus YBR009C, strain hhf1, hits give low values 1.02 | locus YBR021W, strain FUR4, hits give low values 1 | locus YBR023C, strain chs3, hits give low values 0.999 | locus YBR171W, strain sec66, hits give low values 0.978 | locus YBR229C, strain ROT2, hits give low values 1.01 | locus YBR231C, strain swc5, hits give low values 0.996 | locus YBR279W, strain paf1, hits give low values 1 | locus YCL011C, strain gbp2, hits give low values 0.985 | locus YCL016C, strain dcc1, hits give low values 0.998 | locus YCL029C, strain bik1, hits give low values 1.03 | locus YCL069W, strain vba3, hits give low values 1.01 | locus YCR088W, strain abp1, hits give low values 1 | locus YDL005C, strain med2, hits give low values 0.961 | locus YDL035C, strain GPR1, hits give low values 1.02 | locus YDL040C, strain nat1, hits give low values 0.995 | locus YDL074C, strain BRE1, hits give low values 1.06 | locus YDL101C, strain DUN1, hits give low values 1.02 | locus YDL185W, strain tfp1, hits give low values 1.03 | locus YDL192W, strain arf1, hits give low values 1.02 | locus YDR001C, strain nth1, hits give low values 0.988 | locus YDR069C, strain doa4, hits give low values 0.992 | locus YDR101C, strain arx1, hits give low values 1.01 | locus YDR137W, strain rgp1, hits give low values 0.995 | locus YDR159W, strain sac3, hits give low values 1.04 | locus YDR162C, strain NBP2, hits give low values 1.04 | locus YDR195W, strain ref2 0.949 | locus YDR297W, strain sur2, hits give low values 1 | locus YDR318W, strain mcm21, hits give low values 1.05 | locus YDR334W, strain swr1, hits give low values 0.987 | locus YDR335W, strain msn5, hits give low values 0.986 | locus YDR388W, hits give low values 1.01 | locus YDR392W, strain spt3, hits give low values 0.998 | locus YDR502C, strain sam2, hits give low values 1.05 | locus YEL003W, strain gim4, hits give low values 0.995 | locus YEL037C, strain rad23, hits give low values 0.999 | locus YEL061C, strain CIN8 (second series), hits give low values 0.99 | locus YEL061C, strain CIN8, hits give low values 1.01 | locus YER015W, strain faa2, hits give low values 0.994 | locus YER016W, strain bim1, hits give low values 0.978 | locus YER110C, hits give low values 1.02 | locus YER111C, strain swi4, hits give low values 0.988 | locus YER155C, strain BEM2 (second series), hits give low values 0.995 | locus YER155C, strain BEM2, hits give low values 1.02 | locus YER167W, strain BCK2, hits give low values 1.01 | locus YFR010W, strain ubp6, hits give low values 1.02 | locus YGL078C, strain dbp3, hits give low values 1.03 | locus YGL086W, strain mad1, hits give low values 1.01 | locus YGL167C, strain pmr1, hits give low values 0.992 | locus YGL173C, strain kem1, hits give low values 1.01 | locus YGL227W, strain vid30, hits give low values 0.991 | locus YGL240W, strain doc1, hits give low values 0.999 | locus YGL248W, strain PDE1, hits give low values 1.03 | locus YGL253W, strain hxk2, hits give low values 0.971 | locus YGR078C, strain PAC10, hits give low values 1.03 | locus YGR135W, strain pre9, hits give low values 1.05 | locus YGR252W, strain gcn5, hits give low values 1.01 | locus YHR013C, strain ard1, hits give low values 0.983 | locus YHR027C, strain rpn1, hits give low values 0.976 | locus YHR079C, strain IRE1 (second series), hits give low values 1.03 | locus YHR094C, strain hxt1, hits give low values 1.02 | locus YHR129C, strain ARP1, hits give low values 1.01 | locus YHR142W, strain chs7, hits give low values 0.976 | locus YHR200W, strain rpn10, hits give low values 1.03 | locus YIL066C, strain RNR3, hits give low values 1.02 | locus YIL073C, strain SPO22, hits give low values 1.11 | locus YIL125W, strain kgd1, hits give low values 1.03 | locus YIR030C, strain dcg1, hits give low values 1.03 | locus YJL092W, strain hpr5, hits give low values 0.985 | locus YJL095W, strain BCK1 (second series), hits give low values 0.982 | locus YJL095W, strain BCK1, hits give low values 1.05 | locus YJL115W, strain asf1, hits give low values 0.955 | locus YJL129C, strain trk1, hits give low values 0.982 | locus YJL134W, strain LCB3, hits give low values 1.01 | locus YJL154C, strain vps35, hits give low values 0.984 | locus YJL164C, strain tpk1, hits give low values 1.01 | locus YJL166W, strain qcr8, hits give low values 0.987 | locus YJL168C, strain set2, hits give low values 1.02 | locus YJL187C, strain SWE1 (second series), hits give low values 1.02 | locus YJL187C, strain SWE1, hits give low values 0.996 | locus YJR043C, strain POL32, hits give low values 1.02 | locus YKL009W, strain mrt4, hits give low values 1.02 | locus YKL068W, hits give low values 1.02 | locus YKL085W, strain MDH1 (second series), hits give low values 1.03 | locus YKL085W, strain MDH1, hits give low values 1.03 | locus YKL160W, strain elf1, hits give low values 0.995 | locus YKL190W, strain CNB1, hits give low values 1.01 | locus YKR001C, strain vps1, hits give low values 1.07 | locus YKR026C, strain gcn3, hits give low values 0.999 | locus YKR091W, strain srl3, hits give low values 0.979 | locus YLL001W, strain dnm1, hits give low values 1.01 | locus YLL026W, hits give low values 0.993 | locus YLL041C, strain sdh2, hits give low values 1.02 | locus YLR027C, strain aat2, hits give low values 1 | locus YLR039C, strain RIC1, hits give low values 1.09 | locus YLR058C, strain SHM2, hits give low values 1.04 | locus YLR102C, strain apc9, hits give low values 1.02 | locus YLR221C, strain rsa3, hits give low values 1.04 | locus YLR258W, strain gsy2, hits give low values 1.01 | locus YLR262C, strain YPT6 (second series), hits give low values 0.975 | locus YLR268W, strain sec22, hits give low values 1.04 | locus YLR320W, strain mms22, hits give low values 1.04 | locus YLR330W, strain CHS5, hits give low values 1.02 | locus YLR342W, strain FKS1, hits give low values 1.02 | locus YLR357W, strain rsc2, hits give low values 0.979 | locus YLR370C, strain arc18, hits give low values 0.972 | locus YLR371W, strain rom2, hits give low values 1.02 | locus YLR384C, strain iki3, hits give low values 0.993 | locus YLR418C, strain cdc73, hits give low values 1.07 | locus YML016C, strain PPZ1, hits give low values 1.01 | locus YML032C, strain rad52, hits give low values 1.03 | locus YML120C, strain ndi1, hits give low values 1 | locus YML124C, strain tub3, hits give low values 1.03 | locus YMR058W, strain fet3, hits give low values 0.977 | locus YMR078C, strain ctf18, hits give low values 1.03 | locus YMR125W, strain sto1, hits give low values 0.98 | locus YMR129W, hits give low values 0.98 | locus YMR205C, strain PFK2, hits give low values 0.995 | locus YMR223W, strain ubp8, hits give low values 1.03 | locus YMR231W, strain pep5, hits give low values 0.997 | locus YMR307W, strain GAS1, hits give low values 0.967 | locus YNL067W, strain RPL9B, hits give low values 1.02 | locus YNL071W, strain lat1, hits give low values 1 | locus YNL209W, strain ssb2, hits give low values 0.987 | locus YNL233W, strain BNI4, hits give low values 1.02 | locus YNL248C, strain rpa49, hits give low values 0.979 | locus YNL250W, strain rad50, hits give low values 1.04 | locus YNL271C, strain bni1, hits give low values 1.03 | locus YNL298W, strain CLA4, hits give low values 1.03 | locus YNL307C, strain MCK1, hits give low values 1.04 | locus YNL322C, strain KRE1 (second series), hits give low values 0.977 | locus YNR049C, strain mso1, hits give low values 0.974 | locus YNR052C, strain pop2, hits give low values 1.03 | locus YOL006C, strain TOP1, hits give low values 1.07 | locus YOL012C, strain htz1 1.13 | locus YOL147C, strain pex11, hits give low values 1.04 | locus YOR001W, strain rrp6, hits give low values 1.01 | locus YOR061W, strain CKA2, hits give low values 1.02 | locus YOR069W, strain VPS5, hits give low values 1.01 | locus YOR070C, strain gyp1, hits give low values 1.01 | locus YOR080W, strain dia2, hits give low values 0.966 | locus YOR083W, strain WHI5, hits give low values 1 | locus YOR106W, strain vam3, hits give low values 0.986 | locus YOR136W, strain idh2, hits give low values 1.04 | locus YOR144C, strain elg1, hits give low values 1.03 | locus YOR184W, strain ser1, hits give low values 1.05 | locus YOR265W, strain rbl2, hits give low values 0.993 | locus YOR270C, strain vph1, hits give low values 1.02 | locus YOR290C, strain snf2, hits give low values 0.966 | locus YOR316C, strain cot1, hits give low values 1.03 | locus YPL051W, strain arl3, hits give low values 0.986 | locus YPL078C, strain atp4, hits give low values 0.982 | locus YPL106C, strain sse1, hits give low values 1 | locus YPL240C, strain hsp82, hits give low values 0.998 | locus YPL241C, strain CIN2, hits give low values 1.01 | locus YPR119W, strain clb2, hits give low values 1.02 | locus YPR141C, strain kar3, hits give low values 1.01 | locus YPR163C, strain tif3, hits give low values 1.04 | locus YPR167C, strain met16, hits give low values 1.03 | strain wtn01, hits give low values 1.02
